Measurements as given in PubChem BioAssay AID1851 (National Center for Advancing Translational Sciences (NCATS), 2009).
Several values for one entry are separate records, joined by “and”; a condition that tells them apart may be missing. Equal entries are not always repeated. Hit rate of the full screen: of about 16,000 compounds, about 2,600 (16%) were called active. Not shown: some 20% with an inconclusive outcome. Calls follow the shape of the dose curve; as a rule, active = well fitted curve in the direction sought with a large enough effect; inconclusive = small, poorly fitted or top-dose-only effect, or effect the other way; inactive = no such curve, though single readings can be large or run the other way. Only a sample is shown. Some compounds were tested as several samples or in several runs, with calls that do not always agree.

Biological target: Cytochrome P450 2D6 (Homo sapiens) (UniProt P10635)
Sequence (P10635 whole entry, looked up): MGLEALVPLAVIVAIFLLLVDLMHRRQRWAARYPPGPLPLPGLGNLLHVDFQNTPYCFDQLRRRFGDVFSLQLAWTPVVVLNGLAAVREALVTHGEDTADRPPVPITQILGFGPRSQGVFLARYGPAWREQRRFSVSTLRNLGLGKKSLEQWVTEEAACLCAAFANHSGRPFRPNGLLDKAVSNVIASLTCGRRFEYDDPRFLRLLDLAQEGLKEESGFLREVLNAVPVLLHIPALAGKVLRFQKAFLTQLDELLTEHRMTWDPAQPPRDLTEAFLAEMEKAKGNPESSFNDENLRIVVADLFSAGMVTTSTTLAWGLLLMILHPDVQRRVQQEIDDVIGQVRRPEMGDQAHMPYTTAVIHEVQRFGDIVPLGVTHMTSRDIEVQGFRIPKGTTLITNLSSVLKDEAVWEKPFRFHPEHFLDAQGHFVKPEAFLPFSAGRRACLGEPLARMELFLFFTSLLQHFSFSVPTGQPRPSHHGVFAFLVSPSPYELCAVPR
Test: Cytochrome panel assay with activity outcomes
Details: recombinant CYP, pro-luciferin dealkylation, luminescence, p450-cyp2d6; series mostly up to 57.1 µM
% is scaled to controls: 0 for no effect and ±100 for the full control effect.

SMILES | AC50 | activity, negative = inhibition
COc1ccc(-c2nc3cnc(N(C)C)nc3n(Cc3cccs3)c2=O)cc1 | inactive | 
COc1cc(/C=N/NC(=O)c2cccnc2)ccc1OC(=O)c1ccco1 | inactive | 
C[C@@H](C(=O)Cc1ccc2ccccc2c1)[C@@H]1C[C@@]1(C)[C@@H](NP(=O)(c1ccccc1)c1ccccc1)c1ccccc1 | inactive | 
CC(C)(C)C(=O)OCc1cn(-c2ccc(Cl)cc2)nn1 | inactive | 
Cc1ccc(/C=N\Nc2nc3ccc(Cl)cc3[nH]2)o1 | 3.55 µM (active) | 
Cc1ccc(-c2cc(C(=O)NN=C3CCCC3)c3ccccc3n2)cc1 | inactive | 
CC(=O)c1cccc(NC(=O)CCC2CCCC2)c1 | inactive | 
COc1ncc2nc(C)c(=O)n(CCc3ccccc3)c2n1 | inactive | 
O=C(c1ccc2c(c1)N(Cc1ccc(F)cc1)C(=O)CS2)N1CCOCC1 | inactive | 
NCCc1nc(-c2nc(C(=O)O)cs2)cs1 |  | 16.3% [at 11.4 µM] (inactive)
Cc1cccc(N(CC(=O)NC2CCCC2)C(=O)c2cc3cc4cccc(C)c4nc3s2)c1C | inactive | 
Cc1cc(NC(=O)CSc2ccc3nnc(-c4ccc(F)cc4)n3n2)no1 | inactive | 
COc1cc2c(C(=O)N3CCN(C)CC3)c(C)n(-c3ccccc3)c2cc1Br | inactive | 
Cc1cccc2nc(C(F)(F)F)nc(=O)n12 | inactive | 
N#C/C(=C\c1cc(Cl)cc(Cl)c1O)C(=O)NC1CCCCC1 | inactive | 
Cc1ccccc1C(=O)NC(=S)NCC(=O)c1ccccc1 | inactive | 
COc1ccccc1CNc1ncnc2ccc(-c3ccoc3)cc12 | 3.16 µM (active) | 
c1ccc(C2CCC(N3CCC(N4CCCCC4)CC3)CC2)cc1 (stereo not drawn) | 14.1 µM (active) | 
Cc1ccccc1-c1cncnc1N1CCN(C)CC1 | 12.6 µM (active) | 
COc1ccc2[nH]cc(CCNc3ncnc4ccc(-c5ccccc5OC)cc34)c2c1 | 3.98 µM (active) | 
CC1CCCC(NC(=O)CCn2c(=O)oc3ccccc32)C1C (stereo not drawn) | inactive | 
COC(=O)COc1ccsc1C(=O)OC | inactive | 
COc1ccc(OC)c(C(=O)CSc2nnc(Cc3cccs3)n2CCc2ccccc2)c1 | 5.62 µM (active) | 
CCOC(=O)CSC1=C(C#N)C(c2sccc2C)CC(=O)N1 (stereo not drawn) | inactive | 

SMILES | AC50 | activity, negative = inhibition
COc1ccc(Oc2ncc3nc(CCc4ccccc4)c(=O)n(CCC#N)c3n2)cc1 | inactive | 
Cc1[nH]nc(Nc2ccccc2)c1[N+](=O)[O-] | 10 µM (active) | 
CCOC(=O)c1cc(CC)sc1NC(=O)C(c1ccccc1)c1ccccc1 | inactive | 
Cc1cc(C)c(C#N)c(SCC(=O)C(C)(C)C)n1 | inactive | 
CN(C)C(=O)c1ccc(-c2ccc3ncnc(N4CCNCC4)c3c2)cc1 | inactive | 
CCC(=O)NC(=S)Nc1ccc(NC(=O)COc2ccc(Cl)cc2Cl)cc1 | inactive | 
COc1ccc(CC(=S)N2CCOCC2)cc1OC | inactive | 
C/C(CC(=O)NCc1ccco1)=N\NC(=O)Cc1ccccc1 | inactive | 
CCCc1nnc(SCC(=O)O)n1/N=C/c1ccc2c(c1)OCO2 | inactive | 
Cc1cccc(NC(=O)CCS(=O)(=O)c2cccc3nsnc23)c1C | inactive | 
NC(N)=N/N=C(/c1ccccc1)c1ccc(O)cc1O | 1.26 µM (active) | 
CN(C)c1ncc2nc(-c3ccc(F)cc3)c(=O)n(Cc3cccs3)c2n1 | inactive | 
Cc1c2c(nc3c(C(=O)NC4CCCC4)cnn13)CCCC2 | inactive | 
Cc1cc(C)c(NC(=O)C(C)Sc2nnc(-c3ccco3)n2-c2ccccc2)c(C)c1 (stereo not drawn) | inactive | 
CO[C@@H]1COC(=O)[C@@H](CCSC)NC(=O)C/C=C\[C@@H](C)COC(=O)[C@H](C)NC(=O)C/C=C\[C@H]1C |  | 6.23% [at 11.4 µM] (inactive)
O=S(=O)(c1ccccc1)N1CCC2(CCN(Cc3ccccc3)CC2)CC1 | inactive | 
CCOC(=O)Nc1ccc2c(c1)N(C(=O)CCN1CCOCC1)c1ccccc1S2 | inactive | 
C#C[C@]1(O)CC[C@@H]2[C@H]3CCc4cc(OC)ccc4[C@@H]3CC[C@@]21C | inactive | 
O=c1cc(N2CCOCC2)oc2c(-c3ccccc3)cccc12 | inactive and 25.1 µM (active) | 
CN1CCc2cccc3c2[C@@H]1Cc1ccc(O)c(O)c1-3 | inactive | 
CCOCC(=O)Nc1cc(-c2cn3cccnc3n2)ccc1C | inactive | 
Cc1ccc(-n2c(O)c(/C=N/n3cnnc3)c3ccccc3c2=O)cc1 | inactive | 
CC(C)CN=C(N)N=C(N)N |  | 7.41% [at 11.4 µM] (inactive)
CCOC(=O)c1ccccc1NC(=O)/C(C)=C/C(=O)O | inactive | 

SMILES | AC50 | activity, negative = inhibition
Cc1ccc(S(=O)(=O)CC(O)CN2CCCC2=O)cc1 (stereo not drawn) | inactive | 
Cc1nc(CN2CCCCC2)c(O)c(=O)[nH]1 |  | -19.7% [at 11.4 µM] (inactive)
Cc1cc(C(=O)CSc2nnc(N)s2)c(C)n1CCc1ccc(F)cc1 | 7.08 µM (active) | 
Cc1cc(C(=O)OCC(=O)NCCC(C)C)c2ccccc2n1 | inactive | 
Cc1ccc(S(=O)(=O)N[C@H]2COC(=O)CC=C[C@@H](C)[C@H]3C=C[C@H](O)[C@@H](COC(=O)CC=C[C@H]2C)O3)cc1 |  | -6.53% [at 11.4 µM] (inactive) and 13.3% [at 11.4 µM] (inactive)
Cc1ccccc1NC(=O)CSc1nnc(-c2ccccc2)n1-c1ccccc1 | 1.78 µM (active) | 
Nc1nc(-c2ccccc2)cc(-c2ccccc2O)n1 | inactive | 
c1csc(CNc2cc(-c3ccoc3)ncn2)c1 | 15.8 µM (active) | 
O=C(O)c1cc(=O)c2c(OCC(O)COc3cccc4oc(C(=O)O)cc(=O)c34)cccc2o1 |  | -4.6% [at 25.6 µM] (inactive)
CCOC(=O)[C@@]12C[C@@H]1/C(=N/O)c1ccccc1O2 | inactive | 
CC(C)=C[C@H]1[C@@H](C(=O)Oc2ccccc2C(C)C)C1(C)C |  | 0.868% [at 11.4 µM] (inactive)
Cn1cc(-c2nc3cnc(Oc4ccccc4)nc3n(Cc3cccs3)c2=O)c2ccccc21 | inactive | 
COc1cc(/C=N\Nc2ccc([N+](=O)[O-])cc2)ccc1OCC(=O)Nc1ccc(C)c(C)c1 | inactive | 
CCN(CC)c1ccc(SS(=O)(=O)O)cc1 | inactive | 
O=C(OCC(=O)c1cccs1)c1cccc(C(=O)OCC(=O)c2cccs2)n1 | 4.47 µM (active) | 
O=C(O)[C@H]1CN(CCCP(=O)(O)O)CCN1 | inactive | 
COc1ccc(C2(C(=O)N3CCOCC3)CCCC2)cc1 | inactive | 
Cc1c(C#N)c(=O)oc2ccc3ccccc3c12 | inactive | 
N[C@H](C(=O)O)c1ccc(O)c(C(=O)O)c1 | inactive | 
COc1ccccc1CNc1ccnc(-c2ccccc2Cl)n1 | 12.6 µM (active) | 
COc1ccc(OC)c(NC(=O)CC(Cc2ccccc2OC)C(=O)O)c1 (stereo not drawn) | inactive | 
CC[C@H](C)N(C)C(=O)c1cc2ccccc2c(-c2ccccc2Cl)n1 | inactive | 
COCC(=O)N1CCC[C@@]2(CCN(Cc3ccccc3OC)C2)C1 | 6.31 µM (active) | 
COC(=O)c1nn(-c2ccc(OC)cc2)c(=O)cc1Oc1cccc(Cl)c1 | inactive | 

SMILES | AC50 | activity, negative = inhibition
CCSc1nc2c(c(=O)[nH]1)C(c1ccccn1)C1=C(CC(C)(C)CC1=O)N2 (stereo not drawn) | inactive | 
CCN(CC)S(=O)(=O)c1ccc(OC)c(NC(=O)c2cc([N+](=O)[O-])ccc2Cl)c1 | inactive | 
CCOc1cc2[nH]c(=O)n(CCCC(=O)NCc3ccc(OC)cc3)c(=O)c2cc1OCC | inactive | 
CNCCCC1c2ccccc2C=Cc2ccccc21 | 15.8 µM (active) and 3.98 µM (active) | 
C=C[C@H](N)CCC(=O)O | inactive | 
Cc1cc(OC(=O)c2ccc(Cl)cc2)cc(=O)n1C | inactive | 
COc1ccc(S(=O)(=O)N2CCC[C@H]2C(=O)NC2=NCCS2)cc1 | inactive | 
Cc1ccccc1NC1=C(C(=O)c2ccccc2)N(C)S(=O)(=O)c2ccccc21 | inactive | 
Cc1ccc(C)c2sc(NC(=O)c3ccc(N4CCCCC4)c([N+](=O)[O-])c3)nc12 | inactive | 
COc1ccc(-n2c(=O)c(CCc3ccccc3)nc3cncnc32)cc1 | inactive | 
O=C(O)[C@H]1CCCC[C@@H]1C(=O)Nc1nc2ccccc2[nH]1 |  | -3.05% [at 11.4 µM] (inactive)
Cc1cnc(CNc2ccnc(-c3ccoc3)n2)cn1 | inactive | 
Cc1noc(C)c1C(=O)N1CCC[C@@]2(CCN(Cc3cc(C(F)(F)F)cc(C(F)(F)F)c3)C2)C1 | inactive | 
Cc1nc(Oc2ccc(Cl)cc2)c2oc3ccccc3c2n1 | inactive | 
CN(C)CCNc1ccccn1 |  | -15.2% [at 11.4 µM] (inactive)
CCN=C(Nc1ccc(Cl)cc1)c1cccnc1 | inactive | 
COCCn1c(=O)c(-c2cccs2)nc2cncnc21 | inactive | 
CN(C)CC(O)COc1ccc(C(C)(C)c2ccc(OCC(O)CN(C)C)cc2)cc1 (stereo not drawn) | inactive | 
Cc1noc(C)c1C(=O)N1CCC[C@@]2(CCN(c3ncccn3)C2)C1 | inactive | 
COc1cccc(/C=N/NC(=O)c2nc(-c3ccccc3)cc(-c3ccccc3)n2)c1 | inactive | 
CCc1ccc2[nH]c(O)c(N=Nc3nc(-c4ccccc4)cs3)c2c1 | inactive | 
